In PubChem BioAssay AID651812 (National Center for Advancing Translational Sciences (NCATS), 2012):
The whole screen tested about 2,100 compounds, of which about 650 (31%) were called active. Roughly 16% stayed inconclusive and do not appear here. Calls follow the shape of the dose curve; as a rule, active = well fitted inhibition curve with a large enough effect; inconclusive = small, poorly fitted or top-dose-only effect; inactive = flat fitted curve, though single readings scatter. The list shows a part of the results. Where a call stands in place of a potency, no number is given.

Assay: qHTS for inhibitors of Vif-A3G interactions: Cherry picks; also: nearly all actives have a fitted effect of over 80% in size
Settings: HeLa A3G-eYFP + Vif (tagged APOBEC3G with the HIV-1 protein that degrades it), 24 h; Potency: eYFP fluorescence increase; series mostly up to 36.9 µM
In short: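 Cherry-picked compounds tested at several concentrations on A3G-eYFP/Vif HeLa cells for 24 hours; loss of Vif-driven degradation read as eYFP fluorescence by cytometric plate imaging, 488 nm excitation, 500-530 nm emission.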
Potency is read from the fitted curve at half-maximal effect.

Compound | Potency
COc1cc(C2Nc3ccc4ncccc4c3C3=C2C(=O)CCC3)cc(OC)c1O (configuration not stated) | inactive
Cc1cccc(Nc2nc(N)nc(-c3oc4ccccc4c3C)n2)c1 | inactive
CCCCN1C(=O)c2cccc3cc(O)cc(c23)C1=O | 16.4 µM (active)
Cc1cccc(N2CCN(C(=O)c3ccncc3)CC2)c1C | inactive
Fc1ccc(CNc2nc3ccccc3n3nnnc23)cc1 | 16.4 µM (active)
C/C(=N\NC(=O)c1cc(C)nc2ccccc12)c1ccncc1 | inactive
Cn1c(=O)c(N)c2c3c(c(Br)ccc31)C(=O)c1ccccc1-2 | 2.91 µM (active)
Cc1cc(C)nc(Nc2n[nH]c(COc3cccc4ccccc34)n2)n1 | inactive
CCOC(=O)c1csc(NC(=O)c2cc(-c3ccccn3)nc3ccccc23)n1 | inactive
CC[n+]1c(/C=C/N(C)c2ccccc2)oc2ccc(F)cc21 | 17.7 µM (active)
CCn1c(=O)c2cc(C(=O)NCCCOC)sc2c2ccccc21 | inactive
CN(/N=C/c1ccc(N(C)C)cc1)C1=NS(=O)(=O)c2ccccc21 | 17.7 µM (active)
COc1cccc(/C=N/NC(=O)c2[nH]nc3c2CCc2ccccc2-3)c1 | inactive
CN(C)c1ccc(/C=C/c2ccnc3ccccc23)cc1O | 18.4 µM (active)
Cc1ccc(N=C2NC(=O)CC(C(=O)Nc3ccc4c(c3)OCO4)S2)cc1 (configuration not stated) | inactive
COC(=O)Nc1ccc(S(=O)(=O)N2CCCc3ccccc32)cc1 | inactive
CS(=O)(=O)Nc1ccc(C2=NN(S(C)(=O)=O)C(c3ccc4nccnc4c3)C2)cc1 (configuration not stated) | inactive
Cn1c(=O)c2cc(NC(=O)NCc3ccccc3)ccc2n1C/C=C/c1ccccc1 | inactive
CCc1ccc(/C=N/NC(=O)c2cc(-c3ccncc3)nc3ccccc23)s1 | inactive
Cc1cccc2cc(C#N)c(SCC(=O)N3CC(=O)Nc4ccccc43)nc12 | 17.7 µM (active)
COc1ccc(NC(=O)/C(C#N)=C/C=C/c2ccco2)cc1 | inactive
O=C(Nc1ccc(N2CCOCC2)cc1)c1cccc2ccccc12 | inactive
NC(=O)c1ccccc1NC(=S)NC(=O)CCc1ccccc1 | inactive
COc1ccc(C(=O)NC2CCCc3ccccc32)cc1[N+](=O)[O-] (configuration not stated) | inactive
Nc1nn(-c2ccccc2)c(N)c1N=Nc1ccccc1 | inactive
Clc1ccsc1-c1csc(-c2cccnc2)n1 | inactive

Compound | Potency
O=Cc1s/c(=N\S(=O)(=O)c2ccccc2)n(CCCCl)c1Cl | inactive
C[n+]1ccc(/C=C/c2c[nH]c3ccccc23)cc1 | 11.6 µM (active)
COc1ccc2c(c1)c1nc3ccccc3nc1n2CC(=O)OC(C)C | 3.66 µM (active)
CN(C)c1ccc(/C=N/NC(=O)c2ccccc2Cl)cc1 | inactive
COc1ccc(OC)c(NC(=O)Cn2cnc3onc(-c4ccc(Cl)cc4)c3c2=O)c1 | inactive
Cc1cc2ccccn2c1C(=O)c1ccc([N+](=O)[O-])o1 | 18.4 µM (active)
CCOc1ccc(-c2cc(C(=O)N/N=C(\C)c3cccnc3)c3ccccc3n2)cc1 | inactive
CN1/C(=C\C=C(/C#N)C(=O)Nc2ccc(Cl)cc2)C(C)(C)c2ccccc21 | 4.98 µM (active)
COc1cc2c(c(OC)c1OC)-c1ccc(N(C)CC(OC)OC)c(=O)cc1[C@@H](NC(C)=O)CC2 | inactive
O=c1[nH]c2ccccc2nc1/C=C/c1ccc(F)cc1 | 14 µM (active)
Cn1c(/C=C/c2ccc([N+](=O)[O-])o2)nc2ccccc2c1=O | 18.4 µM (active)
Oc1sc(C=Nc2ccc(F)cc2)c2ccccc12 | 2.91 µM (active)
COc1ccc(C2=NOC(C(=O)NCc3cccs3)C2)cc1OC (configuration not stated) | inactive
COc1ccc(OC)c(C2CC(=O)c3c([nH]c(C(=O)OCC4CCCO4)c3C)C2)c1 (configuration not stated) | inactive
O=C(NCc1cccnc1)c1ccc([N+](=O)[O-])o1 | inactive
COc1ccc(C)c(Cn2c(-c3nonc3N)nc3ccccc32)c1 | inactive
O=C(NCc1ccccc1)C1Cc2c(-c3cccc(F)c3)ccnc2O1 (configuration not stated) | inactive
COc1ccc(COc2cc(-c3cccc(OC)c3)nc3ccc(NC(=O)c4ccc(OC)cc4)cc23)cc1 | inactive
CCS(=O)(=O)N1N=C(c2cccc(NS(C)(=O)=O)c2)CC1c1ccc(C)cc1 (configuration not stated) | 18.4 µM (active)
c1ccc(C2CNCc3c2ccc2ccccc32)cc1 (configuration not stated) | inactive
CC(=O)n1c2ccccc2c2nc3ccccc3nc21 | 9.2 µM (active)
CCOC(=O)N1CCN(C(=O)c2ccccc2-c2ccccc2)CC1 | inactive
CCN(c1ccc(NC(=O)CCc2nc3sc4c(c3c(=O)[nH]2)CCCC4)cc1)C(C)C | inactive
N#C/C(=C\c1ccc(N2CCOCC2)o1)C(=O)NCCc1ccccc1 | 23.1 µM (active)
Cc1ccc(N2C(=O)[C@@H]3[C@H](C2=O)[C@H]2C=C(C(=O)c4ccccc4)C=CN2[C@@H]3C(=O)c2ccc(Cl)cc2)cc1 | inactive
COCCOC(=O)c1[nH]c2c(c1C)C(=O)CC(c1ccccc1)C2 (configuration not stated) | inactive

Compound | Potency
COc1ccc(-c2cc(C(F)F)n3ncc(C(=O)N4CCc5ccccc54)c3n2)cc1 | inactive
CC(=O)Nc1cccc(-c2ccnc3c2CC(C(=O)NCc2ccco2)O3)c1 (configuration not stated) | inactive
CN(C)c1ccc(/C=C/c2ccnc3ccc(Br)cc23)cc1 | 2.59 µM (active)
O=C(CSc1ccccc1)Nc1nc2ccccc2[nH]1 | inactive
c1ccc(-c2cccc(-c3ccccn3)n2)nc1 | inactive
CC(C)CN(CC(C)C)S(=O)(=O)c1ccc(C(=O)Nc2sc3c(c2C(N)=O)CCN(C(C)C)C3)cc1 | 18.4 µM (active)
Cc1ccc(-c2nc(C=Nc3ccc(O)cc3)c(O)o2)cc1 | inactive
CC(C)(C)c1ccc(Oc2ccc(NC(=O)c3ccccc3C(=O)O)cn2)cc1 | inactive
COc1cc(/C=C2\SC(=S)N(NC(=O)c3ccccc3O)C2=O)ccc1O | 23.1 µM (active)
CC(C)C1C(=O)N(Cc2cn(CCC3OCCCO3)nn2)CCS(=O)(=O)N1Cc1ccc(-c2cccc(CO)c2)cc1 (configuration not stated) | inactive
COc1ccc(OCCCC(=O)N2CCN(S(=O)(=O)c3cccc(F)c3)CC2)cc1 | inactive
O=S(=O)(Nc1cccc2ncccc12)c1cccs1 | inactive
CCOCCCNC(=O)/C(C#N)=C/c1ccc([N+](=O)[O-])o1 | 20.6 µM (active)
Cn1ccnc1Sc1nc2ccccc2nc1NS(=O)(=O)c1ccccc1 | inactive
COc1ccccc1Nc1nnc(SCC2CCCCO2)s1 (configuration not stated) | inactive
COc1ccccc1OCC(=O)N/N=C/C=C/c1ccc([N+](=O)[O-])o1 | 16.4 µM (active)
CCN(CC)c1ccc(/C=C/c2ccccn2)cc1 | 14.6 µM (active)
Cc1ccc2nc(SCC(=O)Nc3ccc4sc(C)nc4c3)c(C#N)cc2c1 | 18.4 µM (active)
O=C(Cn1ncc(Cl)c(Cl)c1=O)N1CCN(S(=O)(=O)c2ccc3ccccc3c2)CC1 | inactive
O=C(O)c1ccc(NS(=O)(=O)c2cccc(C(=O)Nc3ccccc3[N+](=O)[O-])c2)cc1 | inactive
O=c1[nH]c(/C=C/c2cccc3ccccc23)nc2ccccc12 | 18.4 µM (active)
COc1cccc(C(=O)Nc2ncc3c(n2)CC(c2ccc(OC)cc2OC)CC3=O)c1 (configuration not stated) | inactive
C/C(=N\NC(=O)c1c(Cl)c(C)nn1C)c1ccc(NC(=O)C2CCC2)cc1 | inactive
O=C(Cc1cc2ccccc2o1)NCc1ccc(F)cc1 | inactive
CCN(CC)c1ccc2cc(-c3nc(-c4cccs4)no3)c(=O)oc2c1 | 2.91 µM (active)
CC(C)CC(=O)NC(=S)N(Cc1ccccc1)Cc1ccccc1 | inactive

Compound | Potency
COc1ccc(NC(=O)C(NC(=O)/C=C\c2ccc3c(c2)OCO3)c2ccccc2)cc1 (configuration not stated) | inactive
Cc1c(N=C2N=C(NC(=O)c3cccs3)c3ccccc32)c(=O)n(-c2ccccc2)n1C | 14 µM (active)
CCCCN(C(=O)c1ccc([N+](=O)[O-])s1)c1c(N)n(CCCC)c(=O)[nH]c1=O | inactive
CCOc1ccccc1NC(=O)Cn1nnc(C(=O)NCc2cccs2)c1N | inactive
COc1ccc2c(c1)/C(=C\c1cccc(/C=C3/C(=O)Nc4ccc(OC)cc43)n1)C(=O)N2 | inactive
COc1ccc(-n2c(O)c(/C=N/NS(=O)(=O)c3cccc([N+](=O)[O-])c3)c3ccccc3c2=O)cc1OC | 15.8 µM (active)
Cc1[nH]c2ccccc2c1/C=C/c1ccnc2ccccc12 | inactive
COc1ccccc1C(=O)N1CCN(c2cccc(Cl)c2)CC1 | inactive
Cc1cnc(NC(=O)CC(C)c2ccccc2)s1 (configuration not stated) | inactive
CN(C)c1ccc(/C=C2\SC(N3CCCCC3)=NC2=O)cc1 | 23.1 µM (active)
O=c1[nH]c(NCc2ccco2)nnc1Cc1ccccc1Cl | inactive
O=c1cc(-c2ccccc2)[nH]c2ccccc12 | inactive
O=C1/C(=C/c2ccc(O)cc2)SC(=S)N1CC1CCCO1 (configuration not stated) | inactive
COc1ccc(NC(=O)c2sc3nc4c(cc3c2N)CN(Cc2ccccc2)CC4)c(OC)c1 | 18.4 µM (active)
COc1ccc(S(=O)(=O)NCc2ccccn2)cc1NC(=O)c1ccc(C)cc1 | inactive
COc1ccc(S(=O)(=O)NCc2ccccn2)cc1NC(=O)c1ccccc1 | inactive
COc1ccccc1NS(=O)(=O)c1cc([N+](=O)[O-])ccc1N/N=C/c1c(C)[nH]c2ccccc12 | 2.8 µM (active)
Cc1ccc(/C=C/c2ccc(N(C)C)cc2)[n+](C)c1 | 14 µM (active)
O=C(NC(=S)Nc1ccccc1N1CCCCC1)c1ccccc1 | inactive
Cc1nc(NC(=O)/C=C/c2ccco2)sc1C | inactive
CC(=O)c1cccc(NC(=O)C2CCCN(S(=O)(=O)c3cccc4nonc34)C2)c1 (configuration not stated) | inactive
CN1C/C(=C/c2cccnc2)C(=O)/C(=C/c2cccnc2)C1 | inactive
Cc1ccc(Cc2c(C3CCCCC3)nc3ccc(C)cn23)cc1 | inactive
C/C(=N/Nc1ccc([N+](=O)[O-])cc1)c1c[nH]c2ccccc12 | 8.2 µM (active)
